Compound activity as filed in PubChem BioAssay.
USP1-UAF1 inh = inhibitors of human USP1/UAF1 deubiquitinase. recombinant USP1/UAF1, Ub-Rhodamine cleavage fluorescence. actives 0.23% (n = 390,000). Potency, µM (series often up to 57.1 µM), for the others: at the top dose activity change, negative = inhibition, most hits filed as inhibitors. AID 743255. O94782; further: on the % scale 0 is the no-effect control and ±100 the full control effect; nearly all actives have a fitted effect of over 60% in size
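1 nM enzyme complex + cpd, 15 min RT; start with Ub-Rho 150nM final; kinetic fluorescence ex 480/em 540, 6 reads q60 s. Buffer 50mM HEPES pH 7.8, 0.5mM EDTA, 0.1 mg/ml BSA, 1mM TCEP, 0.01% Tween-20.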
EPAC2 ag = agonists of human EPAC2 (RAPGEF4); Q8WZA2; EPAC2 activation, biochemical qHTS; response scale: 100% = 6.5 mM cAMP response; Potency, µM (series often up to 154 µM), for the others: at the highest dose activation, most hits filed as activators; actives 0.079% (n = 360,000); AID 720711; further: nearly all actives have a fitted effect of over 50% in size
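qHTS, titration series. 100 nM EPAC2 / 250 nM Rap1B-BODIPY-GDP / 50 uM GDP; RT; ex 480/em 540 nm, 5-min reads to 30 min. Norm. to 6.5 mM cAMP = activation.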
EPAC1 antagonist = antagonists of human EPAC1. actives 0.14% (n = 360,000). AID 720709. Potency, µM (highest dose often 115 µM), without a hit: top-dose activity change, negative = inhibition, most hits filed as inhibitors. EPAC1 GEF assay, Rap1b-BODIPY-GDP exchange fluorescence;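 further: plate controls were vehicle for no effect and positive control for full effect; nearly all actives have a fitted effect of over 50% in size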
EPAC2 antag = antagonists of human EPAC2 | Potency, µM (titrated, usually from 114 µM), for the others: at the highest dose activity, negative = inhibition, usual class: inhibitors | actives 0.18% (n = 360,000) | EPAC2 GEF exchange of Rap1B-BODIPY-GDP, fluorescence | Q8WZA2; further: on the % scale 0 is the no-effect control and ±100 the full control effect; nearly all actives have a fitted effect of over 45% in size
EPAC1 agonist = agonists of human EPAC1. AID 720707. EPAC1 agonist qHTS, biochemical assay; response scale: 100% = response to 6.5 mM cAMP. Potency, µM (doses to about 154 µM), without a hit: at the highest dose activation, most hits filed as activators. actives 0.073% (n = 360,000); further: nearly all actives have a fitted effect of over 60% in size
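Fluorescent GDP-exchange assay: 100 nM EPAC1 with 250 nM Rap1B preloaded with BODIPY-GDP and 50 uM GDP; compounds tested as concentration series, 5 min at room temperature, then read every 5 min for 30 min (ex 480/em 540 nm); normalized to 6.5 mM cAMP.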
* = called active by the depositor; i = inactive; ? = inconclusive; / = no result given. An excerpt weighted towards active compounds, which were near 0.44% of everything screened. The call rests on the fitted dose curve; in most records, active means well fitted curve in the direction sought with a large enough effect; inconclusive means small, poorly fitted or top-dose-only effect, or another doubt; inactive means no such curve, though single readings can be large; an effect the other way counts as inactive or inconclusive. Potency means the concentration at half of the fitted maximal effect.

SMILES	USP1-UAF1 inh	EPAC2 ag	EPAC1 antagonist	EPAC2 antag	EPAC1 agonist
CCC(C)(C)NC(=O)C1CC(=O)N(CCc2ccc(F)cc2)C1 (stereo not drawn)	5%	10%	2%	-12%	2%
CCOc1ccc2nc(NC(=O)CSc3nc(-c4ccccc4)c(C#N)c(=O)[nH]3)sc2c1	?	10%	?	?	-7%
COc1ccc(-c2nc(CNS(=O)(=O)c3cccc(F)c3)cs2)cc1	-12%	/	/	/	/
COC(=O)c1ccccc1NC1=C/C(=N\S(=O)(=O)c2cccs2)c2ccccc2C1=O	4µM*	8%	-1%	3%	-1%
CCN1C(=O)c2cccc3c(N)ccc(c23)C1=O	165%	63µM*	68%	130%	100µM*
Cc1cc(C)c2nc(C)cc(Nc3ccc(C(=O)NCCO)cc3)c2c1	-21%	6%	-2%	20µM*	-10%
CC(C)(C)OC(=O)NCCc1onc(-c2ccccc2F)c1C(=O)O	-6%	8%	17%	4%	-4%
CC1=NN(c2nc(-c3ccccc3)cs2)C(=O)C1	-13%	2%	79µM*	1%	-14%
Cc1cc(O)cc(C)c1NS(=O)(=O)c1ccc2ccccc2c1	2%	13%	-5%	11µM*	4%
CCc1ccc(CNC(=O)c2cnc3c(C)cccn3c2=O)cc1	-18%	/	/	/	/
Cc1ccc(CSC2=NCCN2S(=O)(=O)c2ccc(F)cc2)cc1	-16%	12%	?	50µM*	8%
Cc1ccc(C(C[N+](=O)[O-])c2c(-c3ccccc3O)[nH][nH]c2=O)cc1 (stereo not drawn)	?	-3%	-17%	11µM*	-17%
O=C1C=C(N(CCO)Cc2ccccc2)c2ccccc2C1=O	3.5µM*	24%	45µM*	?	9%
CC(C)NC(=O)C1(C)CCN1C(=O)c1ccccc1 (stereo not drawn)	/	4%	-6%	1%	5%
Nc1cc(-c2ccncc2)c[nH]c1=O	40µM*	9%	?	1%	-3%
CCOc1ccc2nc(NC(=O)c3cc(=O)c4cc(C)cc(C)c4o3)sc2c1	-17%	/	/	/	/
O=C(O)c1[nH]c2ccccc2c1C(c1ccccc1)c1c(C(=O)O)[nH]c2ccccc12	-23%	-4%	-23%	-9%	-10%
CCOc1ccccc1NC(=O)C1CCN(c2nc(-c3ccc(OC)cc3)no2)CC1	-20%	0%	61%	2%	112µM*
COc1cccc(S(=O)(=O)N(C)C[C@H]2Oc3cc(Br)ccc3S(=O)(=O)N([C@@H](C)CO)C[C@H]2C)c1	18µM*	3%	-15%	?	8%
Cc1ccc(C(=O)OCc2nnc(-c3ccccc3)o2)cc1S(=O)(=O)N1CCOCC1	-5%	6%	-15%	-4%	4%
N#Cc1c(SCC(=O)Nc2nncs2)sc2c(O)cc(=O)[nH]c12	-10%	7%	89µM*	1%	-9%
CCOC(=O)c1c(-n2cnnn2)sc2c1CCCC2	-19%	1%	-8%	4%	15%
O=C(Nc1ccc(-c2nc3ccc(NC(=O)c4cccs4)cc3[nH]2)cc1)c1cccs1	?	?	?	50µM*	11%
O=C(N/N=C\c1ccc(Sc2ccccn2)o1)c1cccc(F)c1	-13%	1%	10%	15%	7%
CCOc1cc(CNc2ccccc2)cc(Br)c1OCc1ccc(F)cc1	?	-2%	0%	10%	8%
CC(C)(C)c1ccc(S(=O)(=O)/N=C2\C=C(NS(=O)(=O)c3ccccc3)C(=O)c3ccccc32)cc1	?	-6%	?	?	-13%
COc1cc(/C=C/C(O)=C/C(=O)/C=C/c2ccc(O)cc2)ccc1O	28µM*	0%	-29%	6%	-5%
CN1N=C(C(=O)N=c2sc3ccccc3n2C)CCC1=O	-1%	11%	-13%	1%	3%
